# From ChEMBL document CHEMBL3988442, “University of Dundee, Small-Polar-MMV Screening Library” (2021)
# The whole screen tested about 48,000 compounds, of which about 13,000 (27%) showed an effect of 50% or more. The list shows a part of the results.
# System: Wolbachia pipientis
# Assay: Anti-Wolbachia Cell-Based Screen
# Assay type: functional
# Design: scale not given: in the data most compounds retested in dose-response had high values
# Settings: 5 µM
row,Structure (SMILES),Percent Effect
1,COCCCNS(=O)(=O)c1cc(Br)sc1C,2.901%
2,Cc1ccn2ncc(C(=O)N3CCCC(c4cc(C)[nH]n4)C3)c2n1 (stereo not given),1.6%
3,CC(=O)NCC(=O)N1Cc2nc(COCc3csc(C)n3)oc2C1,5.619%
4,Cc1ccc(N2CCCC(N3CCC(N(C)C)CC3)C2=O)cc1 (stereo not given),3.726%
5,CSCC(C)(O)CNC(=O)c1ccc(Br)cc1C (stereo not given),6.824%
6,Cc1cccc(CN2CCC3(CC2)CN(c2cccnc2)C(=O)CO3)n1.O=C(O)C(F)(F)F.O=C(O)C(F)(F)F,90.31%
7,COc1ccc2c(CN3CCCN(Cc4ccncc4)CC3)n[nH]c2c1,-3.33%
8,CCN1C[C@H]2CCN(C(=O)Cc3cccc(OC)c3)CC[C@H]2S1(=O)=O,109.3%
9,CSc1nccc(NCC2CNCCO2)n1 (stereo not given),3.575%
10,CCNC(=O)Nc1c(C)cnn1Cc1cc(F)ccc1F,-3.451%
11,CCOC(=O)[C@]12CCCN(Cc3nccs3)C[C@H]1CN(CCN(C)C)C2.O=C(O)C(F)(F)F.O=C(O)C(F)(F)F.O=C(O)C(F)(F)F,8.148%
12,CC(C#N)CNS(=O)(=O)c1ccc(Br)c(F)c1 (stereo not given),3.318%
13,CN1CC(Oc2ccc(Cl)cc2)=NC(SCC(=O)c2ccccc2)=N1,11.49%
14,CCOC(=O)C1CC2(CCOCC2)N2CCC(=O)N12 (stereo not given),102.8%
15,O=C(CCc1ccco1)N1CCC(Nc2cccnn2)CC1,108.6%
16,O=C(O)c1cccc(N2CCC(Oc3cccc(F)c3)CC2)n1,3.827%
17,O=C(C1CCC2(CCN(c3ncccn3)CC2)CO1)N1CCCC1 (stereo not given),10.33%
18,COc1ccc(C)cc1-n1cnnc1C1CCCN(C)C1 (stereo not given),8.034%
19,O=c1[nH]cnc2c1CCN(S(=O)(=O)c1ccc(OC(F)(F)F)cc1)C2,93.77%
20,CCc1cnc(CN(C(C)=O)C2CCN(CCc3ccccn3)C2)o1 (stereo not given),119.1%
21,Cc1cc(-c2cnc(N3CCN(C)CC3)nc2-c2ccc(C)s2)on1,-10.07%
22,CC(=O)N1CC(=O)N(c2ccccc2)CC12CCN(Cc1ccsc1)C2 (stereo not given),-2.634%
23,O=C(c1ccc(CN2CC(n3cccn3)C2)cc1)N1CCCC1,6.953%
24,CC1=Nc2c(c(=O)[nH]n2C2CCCC2)C(c2ccc(C(=O)O)cc2)S1 (stereo not given),117.5%
25,Cc1nc(C2CCCN(C(=O)c3ccnc(N(C)C)c3)C2)no1 (stereo not given),127.7%
26,CCN(CC)S(=O)(=O)N1C[C@@H](c2ccccc2)[C@H]2[C@H]1CCCCCN2C,163.4%
27,CC(C)NC(=O)NC[C@H]1OC[C@@H](NCc2ccc(F)cc2)[C@@H]1O,8.979%

row,Structure (SMILES),Percent Effect
1,COc1c(F)cccc1C(=O)NC(C)c1cnn(C)c1 (stereo not given),2.584%
2,Cc1cc(CN2CCC(CNC(=O)c3ccc(O)c(Cl)c3)C2)[nH]n1 (stereo not given),12.57%
3,CC(c1ccccc1)N1CCC(NC(=O)CCc2ccsc2)CC1 (stereo not given),5.953%
4,COCC(=O)N1CCC2(CC1)CC(=O)N(Cc1ccc(Cl)cc1)C2,-7.837%
5,CC(C)c1nnsc1CN1CCc2[nH]nc(-c3ccc(F)c(F)c3)c2C1,-14.43%
6,COC(=O)CC1CCN(C(=O)c2ccc(C)cc2)CC1,100%
7,CCN1C(=O)C2(CCOCC2)c2cc(NC(=O)c3ccco3)ccc21,4.939%
8,N#Cc1cccnc1NCc1cccnc1N1CCC(C(N)=O)CC1,-4.129%
9,O=C1OCCN1Cc1cccc(F)c1C(F)(F)F,-13.53%
10,CN(C)C(=O)N1C[C@H]2CCC[C@@]2(COc2ccccn2)C1.O=C(O)C(F)(F)F,-14.43%
11,CN1C(=O)c2ccc(NC(=O)CSc3ccc4c(c3)CCC4)cc2C1=O,8.962%
12,O=C(NC1CCCOc2cc(Cl)ccc21)c1ccc(=O)[nH]n1 (stereo not given),103.9%
13,O=C(Nc1ccccc1-c1ccccc1)N1C[C@@H]2CNC[C@]2(C(=O)O)C1,-1.582%
14,Cc1ccc(CN2CCC3(CC2)CCN(C(=O)c2cccnc2)C3)o1.O=C(O)C(F)(F)F,93.46%
15,COc1ccc(C(=O)NC2CC2)c(OC2CCN(C(C)CO)CC2)c1 (stereo not given),-4.273%
16,Cc1cc(C(=O)NCC(=O)NC(c2ncccc2C)C(C)C)c(C)o1 (stereo not given),-6.286%
17,COc1ccc(OC)c(C(O)CN2CC(n3cccn3)C2)c1 (stereo not given),-4.387%
18,O=C(NC1CC2(CCN(CCO)CC2)c2ccccc21)c1ccncc1.O=C(O)C(F)(F)F.O=C(O)C(F)(F)F (stereo not given),-8.101%
19,CCN(C)C[C@@H]1CN(Cc2cccc(Cl)c2)C[C@@H]1CO,-21.33%
20,CC(CNC(=O)c1cnc[nH]1)Oc1ccccc1Br (stereo not given),110.9%
21,O=C(O)C(F)(F)F.c1cc(C2CC2)n2cnc(C3CN(Cc4nccs4)CCO3)c2c1 (stereo not given),7.631%
22,N#CCCN(Cc1cccnc1)C(=O)Cc1ccc(-n2cnnn2)cc1,-0.659%
23,N#Cc1ccc(CN2CCN(C(=O)C3CCC3)[C@@H]3CS(=O)(=O)C[C@@H]32)cc1,-4.315%
24,Cc1nc(C(=O)N2CCN(c3ncccn3)[C@@H]3CS(=O)(=O)C[C@@H]32)cs1,-1.503%
25,O=C(c1cccnc1SC/C=C/c1ccccc1)N1CCOCC(O)C1 (stereo not given),8.468%
26,Cc1ccc2nc(-c3cnc(N)nc3)cc(C(=O)N(C)C)c2c1,-1.148%
27,N#Cc1ccc(CN2C[C@@H](F)[C@@H](OCc3nc4cnccc4[nH]3)C2)cc1,-2.578%

row,Structure (SMILES),Percent Effect
1,CNC(=O)c1cccc(CC2COCCN(Cc3ccsc3)C2)n1 (stereo not given),152.2%
2,CCOCCC(=O)N1CC(=O)Nc2cc(Br)ccc21,10.79%
3,CC[C@@]1(O)CCN(C(=O)c2ccc(SC)cc2)C[C@H]1O,-2.102%
4,CN(C)C(=O)NCc1ncn2c1CN(Cc1cccs1)CCC2.O=C(O)C(F)(F)F.O=C(O)C(F)(F)F,0.9692%
5,Cc1ccc(NC(=O)N(C)Cc2cnn(C)c2)cc1OCC(F)F,-4.297%
6,CC(C)(O)CN1CCN(C(=O)c2cccc3[nH]ncc23)CC1,5.71%
7,FC(F)(F)C1CCCn2c(CNCc3ccsc3)nnc21 (stereo not given),5.709%
8,Cc1nn(C)cc1CN1CCN(CC2(c3ccccc3)CC2)CC1,110.9%
9,CCCC(=O)N1C[C@@H]2CCN(c3cnccn3)C[C@@H]2C1.O=C(O)C(F)(F)F,107.8%
10,COC(=O)C(C)(C)C(C)(C)NC(=O)Nc1nnc(-c2ccccn2)s1,-11.99%
11,CC(=O)c1cccc(S(=O)(=O)NCC(C)(O)c2cccs2)c1 (stereo not given),1.748%
12,O=C1CCCc2occ(C(=O)N3CCCC4(CCNC4)C3)c21 (stereo not given),-0.7654%
13,CCS(=O)(=O)NCC1OCCc2cn(CC3CCOCC3)nc21 (stereo not given),-7.17%
14,COC(=O)c1ccc(CNC(C)c2ccc(S(C)(=O)=O)cc2)cc1 (stereo not given),-2.189%
15,CC(C)NC(=O)C1(CC2CC(c3ccc(F)cc3)=NO2)CCNCC1.O=C(O)CC(O)(CC(=O)O)C(=O)O (stereo not given),90.44%
16,CC(C)(C)Nc1c(C2CCN(C(=O)C3CC3)CC2)nc2ccccn12,95.08%
17,COc1ccccc1CC(=O)NCCCN1CCCC1C(=O)N(C)C (stereo not given),-7.215%
18,Cc1ccc(N2CCCc3sc(C(=O)NCCO)nc32)nn1,-4.347%
19,CCCc1n[nH]c(C2CN(CCCOc3ccccc3)CCO2)n1 (stereo not given),-4.502%
20,COCCSc1ccc(-n2cccn2)nn1,0.3938%
21,c1ccc(COC2CCN(c3cncc(-n4cccn4)n3)CC2)cc1,1.342%
22,Cc1cccc(-c2c[nH]c(C3CCCN3C(=O)Cn3cc(C)cn3)n2)c1 (stereo not given),-5.472%
23,CNS(=O)(=O)c1ccc(CNC(=O)NCC2CCOC2)cc1 (stereo not given),7.061%
24,Cc1cccc(N2CC3(CCN(c4nncs4)C3)CC2=O)c1 (stereo not given),106.3%
25,Cc1ccccc1[C@@H]1CN(Cc2nc3ncccn3n2)C[C@H]1C(=O)O,-5.6%
26,CC(C)N(C)Cc1cc(=O)n2c(n1)CN(C(=O)c1cnccn1)CCC2,114.9%
27,Cc1ccc(C(=O)NCC2CCN(C)c3ccccc32)c(=O)[nH]1 (stereo not given),-6.721%

row,Structure (SMILES),Percent Effect
1,Cc1ccc(N2CCc3ncnc(C)c3CC2)nn1,98.11%
2,O=C(NCCN1CCCC1)Nc1cc(C(=O)N2CCOCC2)ccc1Cl,-2.741%
3,COc1cc(-c2cnnc(NCCCOC(C)C)n2)cc(OC)c1OC,29.72%
4,CC[C@@H](CO)NC(=O)c1cccc(CCC(C)(C)O)c1,0.6007%
5,CN(C)C(=O)COCC1CN(C2CCC2)Cc2ncn(C)c21.O=C(O)C(F)(F)F.O=C(O)C(F)(F)F (stereo not given),85.57%
6,Cc1ccc(C(=O)N2CCC3(CCCN(c4ccc(C)nn4)C3)C2)cn1 (stereo not given),4.152%
7,O=C(NCc1ccccn1)NC1CCOc2ccccc21 (stereo not given),10.12%
8,CCS(=O)(=O)Cc1ccn(-c2cccc(F)c2)n1,-0.3225%
9,OCCN1CCN(Cc2coc(-c3ccccc3Cl)n2)CC1,6.785%
10,c1ccc(-c2nc3c(c(NCCn4ccnn4)n2)CCNCC3)nc1,-1.189%
11,Cc1nc(CNC(=O)CCCc2cccs2)no1,-18.16%
12,NC(=O)N1CCCN(CCc2nc(-c3cccc(Cl)c3)no2)CC1,5.099%
13,COc1ccnc(NC(=O)c2cnccn2)c1,0.1681%
14,O=C(c1ncccn1)N1C[C@@H]2COC[C@]2(COc2cccnc2)C1,108.1%
15,Cc1noc(C)c1CCC(=O)N[C@@H]1CC[C@@H](Oc2cccnc2)[C@@H]1O,106.7%
16,NC(=O)C1CCN(CC(=O)NCCc2c(F)cccc2F)CC1,-5.279%
17,Cc1cccc(C(=O)NCC(O)c2ccc(F)cc2F)c1 (stereo not given),14.48%
18,CNS(=O)(=O)Cc1cccc(CNc2ccc(Cl)cn2)c1,7.116%
19,COCC1CC2(CCN(C(=O)c3ccco3)CC2)CN1C(C)C.O=C(O)C(F)(F)F (stereo not given),111.9%
20,COc1cc(S(=O)(=O)N2C[C@@H](C)[C@@](C)(O)C2)c(C)cc1C,-12.13%
21,Cc1nc2cc(C3CCN(C(=O)c4ccccn4)CC3)nn2c(O)c1C,104%
22,Cc1ccn(CCNc2ncnc3c2CCN(S(C)(=O)=O)CC3)n1,5.573%
23,CCNc1ncc(C(=O)N(C)Cc2nc3cc(Cl)ccc3[nH]2)cn1,4.323%
24,CC(C)c1nc2n(n1)CC(NCC(=O)N(C)Cc1cccs1)CC2 (stereo not given),-0.7675%
